EWS-Fli block: blocks EWS/Fli oncoprotein-driven transcription | A673 NR0B1-luciferase reporter, viability-normalised | inhibition, % at 12.6 µM | 0.67% of 350,000 active;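 active = mean inhibition of at least 50% after viability correction, with every replicate also passing that limit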;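 also: firefly luciferase signal divided by Alamar Blue viability fluorescence both relative to DMSO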
PAX8 inh HTS: inhibitors of PAX8 transcriptional activity in RMG-I cells; RMG-I TPO-luciferase reporter, SteadyGlo, 24 h; inhibition, % at 12.6 µM; 1.2% of 360,000 active; AID 652154;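 active = mean replicate inhibition at least 60% with every replicate also reaching 60%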;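 also: luciferase light reporting Pax8 driven TPO promoter activity; plate controls were median of neutral control wells for no effect and mitoxantrone controls for full effect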
Shn3 inh set2: reduces Shn3 3'UTR luciferase signal in osteoblasts; Clone20 osteoblast Shn3 3'UTR firefly luciferase, 24 h; inhibition, % at 12.5 µM; AID 588674; 0.52% of 360,000 active;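 active = mean inhibition of at least 75% with every replicate also reaching 75%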;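 also: 0% = median of neutral control wells and 100% = pilot-screen positive control compound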
MITF TRPM1 inh: reduces MITF-dependent TRPM1 promoter luciferase signal; 0.83% of 330,000 active; SK-MEL-5 TRPM1 promoter luciferase, 24 h; inhibition, % at 12.5 µM;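 active = mean inhibition across replicates of 60% or more, whatever share of single replicates reaches that level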
EBV LMP1 NFkB: reduces LMP1-driven NF-kappaB luciferase signal; LMP1-induced NF-kappaB luciferase reporter cells, luminescence; inhibition, % at 12.5 µM; 0.69% of 350,000 active; in the data active = inhibition above about 41%;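 also: 0% = neutral control wells and 100% = reference inhibitor control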
LGR2 antag: inhibitors of bursicon-induced Drosophila LGR2 receptor cAMP signaling. AID 720647. HEK293 LGR2, CRE-luciferase, bursicon-stimulated, 4 h. inhibition, % at 9.99 µM. 0.35% of 380,000 active;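 active = drop in luminescence signal, shown as inhibition above about 50% in the replicate tests, limit read from the data, passing the limit was not always enough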;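 also: agonist challenge used bursicon conditioned medium at about half maximal strength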
DNA binding: binds DNA displacing acridine orange | shares compounds with EWS-Fli block | salmon sperm DNA acridine orange fluorescence polarization | AC35, µM (series often up to 68 µM), without a hit: top-dose activity change, negative = DNA binding | 2% of 640 active | AID 720586;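 active = fitted curve reaches a 35% signal fall AC35 below twice the sample's top valid tested dose, actives reach about 48 µM in these data; inactive = the rest, including activity in the rising direction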;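 also: lower polarization ratio signals compound binding to DNA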
* hit, by the source's call; ? = inconclusive; . = not tested or not shown; [ ] = dose if it differs, or a comment. The list is not random: actives were taken first. Their share in the collection is about 2.2%.

SMILES | EWS-Fli block | PAX8 inh HTS | Shn3 inh set2 | MITF TRPM1 inh | EBV LMP1 NFkB | LGR2 antag | DNA binding
COc1cc(/C=N\Nc2nc(-c3ccc(C)cc3)c(NC(C)=O)s2)ccc1O | 54.2* | 5.2 | -5.6 | -12.8 | 3.3 | -1.5 | -10.7%
COc1ccc(OC)c(-c2nnc3n2N=C(c2ccc(OC)c(OC4CCCC4)c2)CS3)c1 | 52.2* | 88.6* | 21.5 | 77.7* | 48.3* | . | -12.8%
COc1ccc(S(=O)(=O)Nc2ccc3c(c2)C(=O)N([C@H](C)CO)C[C@@H](C)[C@@H](CN(C)Cc2ccc(C(=O)Nc4ccccc4N)cc2)O3)cc1 | 56.0* | . | . | . | . | -8.9 | -0.9%
Cc1cc(C(=O)Nc2ccc3c(c2)C(=O)N(C)[C@@H]2CC[C@@H](CC(=O)NCc4ccc(-c5ccccc5)cc4)O[C@H]2CO3)no1 | 66.1* | 38.8 | . | . | . | 14.1 | -9.9%
O=C(O)c1ccc(N/N=C/c2ccc(-c3ccccc3)cc2)cc1 | -49.2 | -59.3 | -50.9 | -85.4 | -104.4 | -5.1 | .
COc1ccc(N(C(=O)Cc2cccs2)C(C(=O)NC2CCCC2)c2ccncc2)cc1 (configuration not stated) | 3.8 | 20.6 | -20.6 | -23.3 | -1.6 | -14.2 | .
CC1C(=O)N2CCCc3cc(S(=O)(=O)N4CCCCC4)cc1c32 (configuration not stated) | -5.3 | -7.6 | -2.9 | -1.6 | -1.2 | -10.6 | .
Cc1ccc(Cl)cc1NC(=S)N/N=C/c1cccc2ccccc12 | 53.1* | 14.7 | 9.7 | 8.9 | 12.5 | 0.1 | .
Cc1ccccc1N1C(=O)Cc2ccccc2C1=O | 10.7 | -31.1 | 8.1 | 0.3 | 1.9 | 8.2 | .
CCCN1[C@@H]2c3ccc(C4=CCCC4)c(=O)n3C[C@H]1[C@H](CO)[C@H]2C(=O)NCc1ccccn1 | -2.6 | -72.1 | . | . | . | 9.5 | .
O=C(c1cnccn1)N1CC[C@@H]2[C@@H](CO)Nc3ccc(-c4ccccc4)cc3[C@@H]21 | -5.5 | -7.0 | . | . | . | -4.7 | .
CC(C)N1C/C(=C/c2cccnc2)C(=O)/C(=C/c2cccnc2)C1 | 69.5* | -5.2 | 28.9 | 90.0* | ? | 23.5 | -10.9%
Oc1cccc(-c2nc3ccccc3s2)c1 | . | . | -16.0 | -15.7 | -12.8 | . | .
CC(=O)Nc1ccccc1NC(=O)c1ccc2c(c1)OCO2 | -2.4 | -6.0 | -20.4 | . | 0.1 | 7.2 | .
COC(=O)C[C@H]1CC[C@H]2[C@H](COc3ccc(NC(=O)Nc4cccc(Cl)c4)cc3C(=O)N2C)O1 | 79.6* | -6.9 | . | . | . | 4.0 | -4.3%
COC(=O)[C@@H]1[C@@H](CO)[C@@H]2Cn3c(cccc3=O)[C@@H]2N1CC1CCOCC1 | -35.7 | -8.2 | . | . | . | -11.3 | .
COc1ccc(OC)c(/C=C/c2ccnc3ccccc23)c1 | 70.4* | 32.6 | -4.6 | 4.9 | 6.5 | -2.8 | -14.3%
O=C(Cc1ccc([N+](=O)[O-])cc1)N/N=C/c1ccc([N+](=O)[O-])o1 | 5.9 | 30.5 | 1.1 | . | -28.1 | 30.3 | .
CNc1ccc(Br)cc(C(=O)/C=C/c2cccc(OC)c2OC)c1=O | . | . | -30.3 | 12.6 | -6.3 | . | .
COc1ccc2c3c(n(C)c2c1)[C@H](CO)N(C(=O)CN(C)C)CC31CCN(C(=O)CN(C)C)CC1 | -5.3 | . | . | . | . | -1.1 | .
Cc1ccc(/C=C2\SC(=S)N(CCC(=O)NNC(=O)c3ccccc3O)C2=O)cc1 | 51.3* | -3.6 | 9.8 | 24.4 | -4.4 | 25.6 | 5.4%
COC(=O)C[C@H]1CC[C@@H]2[C@H](COc3ccc(NC(=O)Nc4cccc(Cl)c4)cc3C(=O)N2C)O1 | 60.2* | -68.0 | . | . | . | 27.0 | -3.7%
Oc1c(Cl)cc(Cl)c2cccnc12 | 54.2* | 23.8 | 16.5 | 21.6 | 5.1 | 5.1 | -3.9%
Nc1ccc(C(=O)N/N=C\c2ccc(OC(=O)c3ccccc3Cl)cc2)cc1 | -17.5 | 5.6 | -0.2 | -33.8 | -11.7 | 4.6 | .
COC(=O)Cc1[nH]n(-c2nc3ccccc3s2)c(=O)c1C(C)=Nc1ccc(C)cc1 | 77.4* | -28.6 | 48.9 | 96.6* | 81.6* | 53.2* | 4.2%
Cn1c(=NC(=O)c2ccco2)sc2ccccc21 | -15.7 | -177.1 | -64.2 | 12.8 | -21.7 | 37.5 | .
C[C@@H]1CCCCO[C@@H](CN(C)C(=O)Nc2ccc(C(F)(F)F)cc2)[C@@H](C)CN([C@H](C)CO)C(=O)c2cc(NS(=O)(=O)c3cccs3)ccc2O1 | 10.1 | . | . | . | . | 11.1 | .
C[C@H]1CN([C@@H](C)CO)C(=O)c2cc(-c3ccc(C#N)cc3)cnc2O[C@@H]1CN(C)CC1CCCCC1 | 3.5 | 1.6 | . | . | . | 5.9 | .

Assay outcomes deposited in PubChem BioAssay by Broad Institute.
